# Inconclusive results are not listed. A call without a number means that no potency is given here. The source made the active and inactive calls. Unless noted, calls follow the shape of the dose curve; as a rule, active = well fitted curve in the direction sought with a large enough effect in the repeat runs; inconclusive = weak or mixed curves; inactive = no such curve, though single readings can be large; an effect the other way counts as inactive or inconclusive.
# Key:
# [1] = molecular target: Aryl hydrocarbon receptor (Homo sapiens) (UniProt P35869); assay: qHTS assay to identify small molecule that activate the aryl hydrocarbon receptor (AhR) signaling pathway (AID 743085);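 also: HG2L7.5c1 human HepG2 liver cells with stably integrated DRE-driven firefly reporter; series mostly up to about 70 µM; nearly all actives have a fitted effect of over 15% in size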
# Outline: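 Reporter assay in engineered HepG2 line HG2L7.5c1, whose plasmid carries twenty dioxin responsive elements upstream of firefly luciferase. Treatment lasted 24 h at 37C; ONE-Glo luminescence gauged induction.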
# [2] = qHTS assay to identify small molecule that activate the aryl hydrocarbon receptor (AhR) signaling pathway - cell viability counter screen (AID 743086); also: nearly all actives have a fitted effect of over 45% in size; also: potency is read from the fitted curve at half-maximal effect
# Outline: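 HepG2-AhR-luc (HG2L7.5c1) cells, 4000/well, treated 24 h at 37 C with compound; viability measured as CellTiter-Fluor fluorescence after 30 min in the same wells as the luciferase read.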
# [3] = molecular target: Peroxisome proliferator-activated receptor gamma (Homo sapiens) (UniProt P37231); assay: qHTS assay to identify small molecule agonists of the peroxisome proliferator-activated receptor gamma (PPARg) signaling pathway (AID 743094; active = well fitted activation curve with a large enough effect in the signal ratio in the repeat runs, not every such curve was filed as active; the % refers to the signal ratio)
# Outline: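 Fluorescence-based beta-lactamase readout in HEK293H PPARg UAS-bla cells after 17 h compound exposure (37C) and 1 h B/G FRET substrate incubation at room temperature.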
# [4] = qHTS assay to identify small molecule antagonists of the peroxisome proliferator-activated receptor gamma (PPARg) signaling pathway - cell viability counter screen (AID 743194); also: nearly all actives have a fitted effect of over 55% in size
# Outline: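 Cytotoxicity counter screen in PPARg-bla HEK293H cells, same wells as reporter assay. Compounds plus 50 nM rosiglitazone (final) for 17 h at 37 C, then viability read by CellTiter-Glo luminescence.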
# [5] = qHTS assay for small molecule agonists of the antioxidant response element (ARE) signaling pathway (AID 743202; active = well fitted activation curve with a large enough effect in the signal ratio in the repeat runs, not every such curve was filed as active; the % refers to the signal ratio)
# Outline: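 HepG2 ARE-bla reporter line, 2,000 cells/well; 5 h preincubation 37 C/5% CO2; compound (DMSO) 16 h 37 C; B/G FRET substrate 2 h RT; fluorescence intensity.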
# [6] = qHTS assay for small molecule activators of the heat shock response signaling pathway (AID 743210; active = well fitted activation curve with a large enough effect in the signal ratio in the repeat runs, with a control signal flat, not every such curve was filed as active; the % refers to the signal ratio;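 also: HeLa cells with beta-lactamase reporter driven by heat shock elements; series mostly up to about 63 µM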)
# Outline: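 Beta-lactamase reporter read-out: FRET substrate fluorescence after 2.5 h at RT, following 5 h compound treatment at 37 C of HeLa cells carrying HSE-driven bla reporter; quantitative HTS format.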
# [7] = molecular target: Peroxisome proliferator-activated receptor delta (Homo sapiens) (UniProt Q03181); assay: qHTS assay to identify small molecule agonists of the peroxisome proliferator-activated receptor delta (PPARd) signaling pathway (AID 743212; calls by dose curve)
# Outline: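 Read-out: beta-lactamase FRET fluorescence after 2 h room-temperature incubation with LiveBLAzer B/G substrate. Cells were HEK293H carrying a UAS-bla reporter for PPARd, treated at 37 C with DMSO-dissolved compounds.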
# [8] = qHTS assay to identify small molecule antagonists of the peroxisome proliferator-activated receptor delta (PPARd) signaling pathway - cell viability counter screen (AID 743213); also: nearly all actives have a fitted effect of over 50% in size
# Outline: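 PPARd-bla HEK293H cells (3000/well) got compound plus 300 nM L165041 agonist for 17 h at 37 C. Viability in the same wells came from CellTiter-Glo luminescence after 30 min at room temperature.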
# [9] = molecular target: Peroxisome proliferator-activated receptor delta (Homo sapiens) (UniProt Q03181); assay: qHTS assay to identify small molecule antagonists of the peroxisome proliferator-activated receptor delta (PPARd) signaling pathway (AID 743215; active = well fitted inhibition curve with a large enough effect in the signal ratio in the repeat runs, not every such curve was filed as active; the % refers to the signal ratio;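 also: cells stimulated with agonist L165041 at 300 nM final during compound exposure; series mostly up to about 62 µM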)
# Outline: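 Screen format: qHTS, antagonist mode. HEK293H PPARd-bla cells received compound and 300 nM L165041 (final), 17 h, 37 C. Beta-lactamase detected via FRET substrate fluorescence, 2 h, room temperature.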
# [10] = molecular target: Bile acid receptor (Homo sapiens) (UniProt Q96RI1); assay: qHTS assay to identify small molecule antagonists of the farnesoid-X-receptor (FXR) signaling pathway (AID 743217; active = well fitted inhibition curve with a large enough effect in the signal ratio in the repeat runs, not every such curve was filed as active; the % refers to the signal ratio)
# Outline: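 Quantitative HTS, beta-lactamase reporter format: FXR-UAS-bla HEK 293T cells co-treated 16 h at 37 °C with compounds and 50 uM final chenodeoxycholic acid, then read by B/G FRET fluorescence.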
# [11] = qHTS assay to identify small molecule agonists of the farnesoid-X-receptor (FXR) signaling pathway - cell viability counter screen (AID 743218); also: nearly all actives have a fitted effect of over 45% in size
# Outline: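 Same-well cytotoxicity check on FXR-UAS-bla HEK 293T cells: 5 h attachment, 16 h compound at 37 C, CellTiter-Glo luminescence read at room temperature after 30 min.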
# [12] = qHTS assay to identify small molecule antagonists of the farnesoid-X-receptor (FXR) signaling pathway - cell viability counter screen (AID 743221; active = well fitted cell-killing curve with a large enough effect in the repeat runs, not every such curve was filed as active; also: nearly all actives have a fitted effect of over 50% in size; also: potency is read from the fitted curve at half-maximal effect)
# Outline: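 CellTiter-Glo, 30 min RT, luminescence; same wells as the LiveBLAzer FRET read. Cells: FXR-UAS-bla HEK 293T. Treatment: compound with chenodeoxycholic acid 50 uM final, 16 h at 37 C.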
# [13] = molecular target: Vitamin D3 receptor (Homo sapiens) (UniProt P11473); assay: qHTS assay to identify small molecule agonists of the vitamin D receptor (VDR) signaling pathway (AID 743222; calls by dose curve)
# Outline: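 Using LiveBLAzer B/G FRET detection, agonism was scored in VDR-bla cells exposed overnight (16 h, 37C) to DMSO-dissolved compounds; substrate incubation was 2 h at room temperature.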
# [14] = molecular target: Vitamin D3 receptor (Homo sapiens) (UniProt P11473); assay: qHTS assay to identify small molecule antagonists of the vitamin D receptor (VDR) signaling pathway (AID 743223; active = well fitted inhibition curve with a large enough effect in the signal ratio in the repeat runs, not every such curve was filed as active; the % refers to the signal ratio)
# Outline: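 After VDR-bla cells are plated and left 4 h at 37C, DMSO-dissolved compounds and 3 nM (final) calcitriol agonist are added. Incubation continues 16 h at 37C; FRET beta-lactamase substrate then develops 2 h at room temperature.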
# [15] = qHTS assay for small molecule agonists of the antioxidant response element (ARE) signaling pathway - cell viability counter screen (AID 743203; calls by dose curve; also: nearly all actives have a fitted effect of over 55% in size)
# Outline: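 Parallel cytotoxicity read-out for the ARE-bla screen: HepG2 reporter cells, 16 hrs with compounds, then CellTiter-Glo luminescence.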
# [16] = qHTS assay for small molecule activators of the heat shock response signaling pathway - cell viability counter screen (AID 743209); also: nearly all actives have a fitted effect of over 50% in size
# Outline: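 To flag cytotoxic compounds, HSE-bla HeLa cells plated at 1500 cells/well were dosed for 5 h at 37 C, followed by the reporter FRET read and then CellTiter-Glo, with luminescence recorded 30 min after reagent addition.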
# [17] = qHTS assay to identify small molecule agonists of the peroxisome proliferator-activated receptor delta (PPARd) signaling pathway - cell viability counter screen (AID 743211); also: nearly all actives have a fitted effect of over 55% in size
# Outline: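 Multiplexed format: after the 2 h room-temperature LiveBLAzer B/G FRET step, CellTiter-Glo was added to the same wells. Luminescence after 30 min gave cell viability; compound exposure was 17 h at 37C.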
# [18] = qHTS assay to identify small molecule agonists of the vitamin D receptor (VDR) signaling pathway - cell viability counter screen (AID 743224); also: series mostly up to about 63 µM; nearly all actives have a fitted effect of over 50% in size
# Outline: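 Counter screen for cytotoxicity: VDR-bla cells at 2,000 cells/well, 16 h compound exposure, then CellTiter-Glo luminescence after the beta-lactamase measurement.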
# [19] = molecular target: Bile acid receptor (Homo sapiens) (UniProt Q96RI1); assay: qHTS assay to identify small molecule agonists of the farnesoid-X-receptor (FXR) signaling pathway (AID 743220; active = well fitted activation curve with a large enough effect in the signal ratio in the repeat runs, not every such curve was filed as active; the % refers to the signal ratio)
# Outline: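 FXR-UAS-bla HEK 293T cells carrying a UAS-driven beta-lactamase reporter were plated for 5 h at 37C/5% CO2, then exposed to DMSO-dissolved Tox21 10K compounds for 16 h at 37C. A LiveBLAzer B/G FRET substrate was loaded for 2 h at room temperature before fluorescence reading.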
# Chain of Peroxisome proliferator-activated receptor delta (Homo sapiens) (Q03181 whole entry, looked up): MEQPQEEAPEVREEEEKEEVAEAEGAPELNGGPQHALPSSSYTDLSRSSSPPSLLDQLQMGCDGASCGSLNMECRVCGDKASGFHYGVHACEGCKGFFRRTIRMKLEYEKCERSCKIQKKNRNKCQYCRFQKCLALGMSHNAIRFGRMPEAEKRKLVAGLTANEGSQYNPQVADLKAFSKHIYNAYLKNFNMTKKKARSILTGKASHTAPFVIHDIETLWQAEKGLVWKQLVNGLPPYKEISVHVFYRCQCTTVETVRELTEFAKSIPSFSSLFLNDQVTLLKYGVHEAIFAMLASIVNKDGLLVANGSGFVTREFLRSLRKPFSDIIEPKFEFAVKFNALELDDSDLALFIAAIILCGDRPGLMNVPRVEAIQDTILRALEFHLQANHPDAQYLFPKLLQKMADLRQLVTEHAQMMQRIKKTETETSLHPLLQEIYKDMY
# Chain of Aryl hydrocarbon receptor (Homo sapiens) (P35869 whole entry, looked up): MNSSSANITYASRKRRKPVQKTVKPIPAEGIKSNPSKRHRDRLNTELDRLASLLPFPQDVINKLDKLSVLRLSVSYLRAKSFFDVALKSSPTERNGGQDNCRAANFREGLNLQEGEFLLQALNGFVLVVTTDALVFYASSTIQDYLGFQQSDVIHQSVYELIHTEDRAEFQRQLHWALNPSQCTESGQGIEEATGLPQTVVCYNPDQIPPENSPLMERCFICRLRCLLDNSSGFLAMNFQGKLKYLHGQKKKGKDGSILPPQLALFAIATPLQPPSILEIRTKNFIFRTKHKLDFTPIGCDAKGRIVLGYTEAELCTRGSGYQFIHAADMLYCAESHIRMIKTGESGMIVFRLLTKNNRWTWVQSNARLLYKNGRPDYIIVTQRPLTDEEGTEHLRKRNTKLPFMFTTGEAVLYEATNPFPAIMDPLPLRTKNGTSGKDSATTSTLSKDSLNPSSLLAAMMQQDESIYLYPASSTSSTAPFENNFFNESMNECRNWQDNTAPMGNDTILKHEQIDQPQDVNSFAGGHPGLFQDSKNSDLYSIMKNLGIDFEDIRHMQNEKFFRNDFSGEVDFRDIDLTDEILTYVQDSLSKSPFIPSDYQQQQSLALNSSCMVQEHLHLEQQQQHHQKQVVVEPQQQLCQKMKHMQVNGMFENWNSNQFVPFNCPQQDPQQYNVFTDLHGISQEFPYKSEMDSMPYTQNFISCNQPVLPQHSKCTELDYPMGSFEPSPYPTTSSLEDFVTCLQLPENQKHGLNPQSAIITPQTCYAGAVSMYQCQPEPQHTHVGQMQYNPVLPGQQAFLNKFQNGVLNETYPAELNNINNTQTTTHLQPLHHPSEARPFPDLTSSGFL
# Chain of Peroxisome proliferator-activated receptor gamma (Homo sapiens) (P37231 whole entry, looked up): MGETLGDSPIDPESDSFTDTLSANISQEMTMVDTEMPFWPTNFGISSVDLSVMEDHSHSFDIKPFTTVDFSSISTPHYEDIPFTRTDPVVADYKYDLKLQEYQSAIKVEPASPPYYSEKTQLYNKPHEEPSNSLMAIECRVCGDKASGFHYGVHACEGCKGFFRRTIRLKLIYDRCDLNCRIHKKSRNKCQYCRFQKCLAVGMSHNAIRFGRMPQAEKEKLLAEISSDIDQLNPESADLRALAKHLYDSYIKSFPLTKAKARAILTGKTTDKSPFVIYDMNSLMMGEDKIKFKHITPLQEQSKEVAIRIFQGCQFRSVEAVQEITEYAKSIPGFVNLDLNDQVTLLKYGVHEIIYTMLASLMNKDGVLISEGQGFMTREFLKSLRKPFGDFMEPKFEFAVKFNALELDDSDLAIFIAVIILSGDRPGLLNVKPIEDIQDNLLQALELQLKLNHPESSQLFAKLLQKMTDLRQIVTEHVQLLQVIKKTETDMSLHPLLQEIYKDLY
# Chain of Bile acid receptor (Homo sapiens) (Q96RI1 whole entry, looked up): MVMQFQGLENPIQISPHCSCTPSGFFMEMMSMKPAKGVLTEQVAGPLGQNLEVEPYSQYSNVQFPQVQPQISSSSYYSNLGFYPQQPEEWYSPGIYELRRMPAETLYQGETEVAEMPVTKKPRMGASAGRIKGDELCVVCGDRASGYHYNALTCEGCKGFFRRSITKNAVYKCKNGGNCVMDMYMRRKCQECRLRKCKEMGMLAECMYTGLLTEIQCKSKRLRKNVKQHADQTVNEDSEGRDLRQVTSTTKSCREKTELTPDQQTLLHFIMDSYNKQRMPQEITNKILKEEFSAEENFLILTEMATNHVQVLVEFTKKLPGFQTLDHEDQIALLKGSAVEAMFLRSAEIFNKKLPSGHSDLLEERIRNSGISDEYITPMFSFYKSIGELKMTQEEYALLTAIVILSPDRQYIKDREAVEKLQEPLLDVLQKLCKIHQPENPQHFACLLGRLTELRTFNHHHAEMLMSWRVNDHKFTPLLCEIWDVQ
# Chain of Vitamin D3 receptor (Homo sapiens) (P11473 whole entry, looked up): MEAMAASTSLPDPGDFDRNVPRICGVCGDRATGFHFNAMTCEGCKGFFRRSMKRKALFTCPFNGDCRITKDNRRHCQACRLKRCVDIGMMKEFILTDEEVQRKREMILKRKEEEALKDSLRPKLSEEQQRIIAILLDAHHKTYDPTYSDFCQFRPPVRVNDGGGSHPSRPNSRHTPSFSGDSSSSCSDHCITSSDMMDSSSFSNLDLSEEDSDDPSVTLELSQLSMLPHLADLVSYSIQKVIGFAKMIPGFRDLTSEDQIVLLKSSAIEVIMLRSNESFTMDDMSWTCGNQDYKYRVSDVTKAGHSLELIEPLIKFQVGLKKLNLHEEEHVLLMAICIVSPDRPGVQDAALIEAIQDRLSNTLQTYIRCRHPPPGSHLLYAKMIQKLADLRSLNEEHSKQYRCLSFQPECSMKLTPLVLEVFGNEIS
SMILES,Potency [1],Potency [2],outcome [3],Potency [4],Potency [5],Potency [6],outcome [7],Potency [8],Potency [9],outcome [10],Potency [11],Potency [12],outcome [13],outcome [14],Potency [15],Potency [16],Potency [17],Potency [18],Potency [19]
CCN(Cc1cccc(S(=O)(=O)O)c1)c1ccc(C(=C2C=CC(=[N+](CC)Cc3cccc(S(=O)(=O)O)c3)C=C2)c2ccccc2S(=O)(=O)[O-])cc1,inactive,27.4 µM (active),inactive,inactive,inactive,inactive,inactive,inactive,inactive,inactive,inactive,13.9 µM (active),inactive,inactive,–,–,–,–,–
CC(C)C(O)C(C)(C)CO (centres undefined),inactive,inactive,inactive,inactive,inactive,inactive,inactive,inactive,inactive,inactive,inactive,inactive,inactive,inactive,inactive,inactive,inactive,inactive,–
CC[C@H]1OC(=O)[C@H](C)[C@@H](O[C@H]2C[C@@](C)(OC)[C@@H](O)[C@H](C)O2)[C@H](C)[C@@H](O[C@@H]2O[C@H](C)C[C@H](N(C)C)[C@H]2O)[C@](C)(O)C[C@@H](C)CN(C)[C@H](C)[C@@H](O)[C@]1(C)O,inactive,inactive,inactive,inactive,–,inactive,inactive,–,–,–,–,–,inactive,–,inactive,inactive,–,inactive,–
CC(=O)C(=O)CC(C)C,inactive,inactive,inactive,inactive,inactive,–,inactive,–,inactive,–,inactive,inactive,inactive,inactive,inactive,inactive,inactive,inactive,–
O=C(O)/C=C/c1ccc(O)c(O)c1,inactive,inactive,inactive,inactive,–,inactive,–,inactive,inactive,inactive,inactive,inactive,–,inactive,inactive,inactive,inactive,–,–
CC(C)C1CCC(C(=O)N[C@H](Cc2ccccc2)C(=O)O)CC1 (some centres undefined),inactive,inactive,inactive,inactive,inactive,inactive,–,–,–,–,inactive,–,–,inactive,inactive,inactive,–,inactive,–
CC(CO)(CO)C(=O)O,inactive,inactive,inactive,inactive,inactive,inactive,inactive,inactive,inactive,inactive,inactive,–,inactive,inactive,inactive,–,–,inactive,–
CC(=O)OCC(=O)[C@@]1(OC(C)=O)[C@@H](C)C[C@H]2[C@@H]3C[C@H](F)C4=CC(=O)C=C[C@]4(C)[C@@]3(F)[C@@H](O)C[C@@]21C,inactive,inactive,inactive,inactive,inactive,inactive,–,–,inactive,–,inactive,inactive,–,inactive,inactive,inactive,inactive,inactive,–
CCCCCCCCCCCCCOC(=O)CCSCCC(=O)OCCCCCCCCCCCCC,inactive,inactive,inactive,inactive,inactive,inactive,inactive,inactive,inactive,inactive,inactive,inactive,inactive,inactive,inactive,inactive,inactive,inactive,inactive
CC(=O)Oc1cccc(O)c1,inactive,inactive,inactive,inactive,–,inactive,–,inactive,–,inactive,inactive,inactive,–,inactive,inactive,inactive,inactive,inactive,–
O=C(O)CCC(=O)OC[C@@H](NC(=O)C(Cl)Cl)[C@H](O)c1ccc([N+](=O)[O-])cc1,inactive,inactive,inactive,inactive,inactive,–,inactive,inactive,inactive,–,inactive,inactive,–,–,inactive,inactive,inactive,inactive,–
CSSc1ccoc1C,inactive,inactive,inactive,inactive,inactive,inactive,inactive,inactive,inactive,inactive,–,inactive,–,–,inactive,inactive,inactive,inactive,inactive

# Reference: PubChem BioAssay (Tox21)
